Each structure is given as a SMILES string. Inconclusive results are not listed. Active and inactive are the calls of the source. Calls come from the whole dose curve; as a rule, active = well fitted curve in the direction sought with a large enough effect; inconclusive = small, poorly fitted or top-dose-only effect, or another doubt; inactive = no such curve, though single readings can be large or run the other way.

The test system of this assay is Zika virus NS2B-NS3 protease (linked). Put plainly: Optimization screen NINDS AMC qHTS for Zika virus inhibitors: Linked NS2B-NS3 protease assay. As to conditions: recombinant linked NS2B-NS3 protease, AMC fluorogenic substrate; series mostly up to 52.5 µM. The text has this:
Avindra Nath, Ph.D., National Institute of Neurological Disorders and Stroke (NINDS), Bethesda, MD
Radhakrishnan Padmanabhan, Ph.D., Georgetown University (GU), Washington D.C.
Zika Virus causes congenital defects, including microcephaly and is associated with Guillain-Barre syndrome, eningoencephalitis and myelitis in infected adult. […] Using a target-based approach, we hope to establish a screening paradigm to uncover novel, cell-active NS2B-NS3 protease (Zika Virus) specific inhibitors from NCATS' collection of small molecules using qHTS.
Four assay panel was created to identify potential Zika Virus inhibitors. Namely, (1) GU unlinked NS2B-NS3 AMC tagged protease qHTS, (2) GU unlinked NS2B-NS3 Rhodamine tagged protease qHTS, (3) NINDS linked NS2B-NS3 AMC tagged protease qHTS, (4) NINDS linked NS2B-NS3 Rhodamine tagged protease qHTS. Active compounds were re-acquired and re-screened to confirm inhibition. Inhibitors were further screened against various confirmatory and counterscreens in dose response format.
Early Translation Branch (ETB)
National Center for Advancing Translational Sciences (NCATS), Rockville, MD
National Institute of Health (NIH), Bethesda, Maryland
For the linked assay, Nath lab (NINDS) provided the purified linked NS2B-NS3 protease which is consists of hydrophilic domain of NS2B linked to the NS3 protease domain by a flexible (-GGGGSGGGG-) linker. Control compound aprotinin is obtained from Thermo Scientific (#78432; Waltham, Massachusetts). NS2B-NS3 AMC substrate (Bz-Nle-Lys-Arg-Arg-AMC; Nle-KRR-AMC) purchased from Bachem (#I-1995; Torrance, CA). Ac-VKTGKR-AMC purchased from Genscript or Bachem, Ac-FAAGKR-AMC purchased from Genscript, Ac-GLVKRR-AMC purchased from Genscript, Ac-LKKR-AMC purchased from Genscript.
NINDS AMC linked NS2B-NS3 protease qHTS protocol:
Briefly, 3 microL of Zika virus linked NS2B-NS3 protease (1 nM for linked final concentration), in assay buffer (10 mM Tris-HCl pH 8.0 with 0.01% Tween 20) was dispensed into a 1,536-well solid-bottom black plate (Greiner Bio One, Monroe, NC). Twenty-three nL of compounds (final concentration range 7.28 nM to 114 microM) or control Aprotinin (final concentration range 3.47 nM to 114 microM) were transferred via Wako Pin-tool (Wako Automation, Richmond, VA). Samples were incubated (room temperature, protected from light) for 15 minutes followed by a 1 microL AMC substrate addition of (final concentration of 10 microM; Km = 18.3 µM). Plates were then read immediately on a ViewLux High-throughput CCD imager (PerkinElmer, Waltham, MA) equipped with standard UV fluorescence optics (340(30) nm excitation, 450(20) nm emission) then incubated (room temperature, protected from light) for 15 minutes (~20% conversion). The change in fluorescence intensity over the 15-minute reaction period was normalized against no-inhibitor and no-enzyme controls and the resulting percent inhibition data were fitted to a 4-parameter Hill equation. Aprotinin was used as the intraplate control.
As for `C[C@H]1O[C@@H](O[C@H]2[C@@H](O)C[C@@H](O[C@H]3[C@@H](O)C[C@H](O[C@H]4CC[C@@]5(C)[C@H](CC[C@@H]6[C@@H]5CC[C@]5(C)[C@@H](C7=CC(=O)OC7)CC[C@]65O)C4)O[C@@H]3C)O[C@@H]2C)C[C@H](O)[C@@H]1O`, the result was inactive. As for `CN1CC[C@@]23CCCC[C@@H]2[C@@H]1Cc1ccc(O)cc13`, the entry is “inactive”; as for `CC[C@H](C)[C@H]1O[C@]2(C=C[C@@H]1C)C[C@@H]1C[C@@H](C/C=C(\C)[C@@H](O[C@H]3C[C@H](OC)[C@@H](O[C@H]4C[C@H](OC)[C@@H](O)[C@H](C)O4)[C@H](C)O3)[C@@H](C)/C=C/C=C3\CO[C@@H]4[C@H](O)C(C)=C[C@@H](C(=O)O1)[C@]34O)O2`, “inactive”. As for `C[C@@H]1[C@@H]2Cc3ccc(O)cc3[C@@]1(C)CCN2CCc1ccccc1`, the entry is “inactive”. As to `C[C@@H]1O[C@@H](O[C@H]2C[C@@H](O)[C@]3(CO)C4C(CC[C@]3(O)C2)[C@@]2(O)CC[C@H](C3=CC(=O)OC3)[C@@]2(C)C[C@H]4O)[C@H](O)[C@H](O)[C@H]1O` (stereo partly specified), the outcome was inactive.

Take `C[C@H]1[C@H]2Cc3ccc(O)cc3[C@]1(C)CCN2CCc1ccccc1`: the outcome was inactive. The entry for `C=CCN1CC[C@]23CCCCC2[C@H]1Cc1ccc(O)cc13` (stereo partly specified) is “inactive”; for `C[C@@H]1O[C@@H](O[C@H]2C[C@@H](O)[C@]3(CO)[C@H]4[C@H](O)C[C@]5(C)[C@@H](C6=CC(=O)OC6)CC[C@]5(O)[C@@H]4CC[C@]3(O)C2)[C@H](O)[C@H](O)[C@H]1O` it is “inactive”. The entry for `COC1C(O)C(C)O[C@@H](OC2CC[C@@]3(C)C4CC[C@]5(C)C(C6=CC(=O)OC6)CC[C@@]5(O)C4CC[C@@H]3C2)C1O` (stereo partly specified) is “inactive”; for `C[C@@H]1[C@@H]2Cc3ccc(O)cc3[C@@]1(C)CCN2CC1CC1` it is “inactive”; for `C=CCN1CCC2(C)c3cc(O)ccc3C[C@H]1[C@H]2C` it is “inactive”. Consider `CO[C@H]1[C@@H](O)CC(OC2[C@@H](O)CC(OC3[C@@H](O)C[C@H](OC4CC[C@@]5(C)C(CCC6C5CC(O)[C@]5(C)[C@H](C7=CC(=O)OC7)CCC65O)C4)O[C@@H]3C)O[C@@H]2C)O[C@@H]1C` (stereo partly specified), for which the result was inactive. As for `CC(C)OC(=O)Nc1ccccc1`, the entry is “inactive”.

`Cc1ccc2c(c1)[C@]13CCCC[C@@H]1[C@H](C2)N(C)CC3`: the result was inactive. `CN1CC[C@@]23CCCCC2C1Cc1ccc(O)cc13` (stereo partly specified): the outcome was inactive.

For `CC1OC(O[C@H]2C[C@@H](O)[C@]3(CO)[C@H]4[C@H](O)C[C@]5(C)[C@@H](C6=CC(=O)OC6)CC[C@]5(O)[C@@H]4CC[C@]3(O)C2)C(O)C(O)C1O` (stereo partly specified), the result was inactive. As for `C[C@H]1O[C@@H](O[C@H]2[C@@H](O)C[C@H](O[C@H]3[C@@H](O)C[C@H](O[C@H]4CC[C@@]5(C)[C@H](CC[C@@H]6[C@@H]5CC[C@]5(C)[C@@H](C7=CC(=O)OC7)CC[C@]65O)C4)O[C@@H]3C)O[C@@H]2C)C[C@H](O)[C@@H]1O`, the entry is “inactive”; as for `CC1O[C@@H](O[C@@H]2C(O)C[C@H](O[C@@H]3C(O)C[C@@H](OC4CC[C@@]5(C)C6CC[C@]7(C)C(C8=CC(=O)OC8)CC[C@@]7(O)C6CC[C@@H]5C4)OC3C)OC2C)CC(O)[C@H]1O` (stereo partly specified), “inactive”; as for `CC(C)=CCN1CC[C@@]2(C)c3cc(O)ccc3C[C@@H]1[C@@H]2C`, “inactive”. As for `C[C@H]1O[C@@H](O[C@H]2[C@@H](O)C[C@H](O[C@H]3[C@@H](O)C[C@H](O[C@H]4CC[C@]5(C)C6CC[C@]7(C)[C@@H](C8=CC(=O)OC8)CC[C@]7(O)C6CC[C@@H]5C4)O[C@@H]3C)O[C@@H]2C)C[C@H](O)[C@@H]1O` (stereo partly specified), the entry is “inactive”.

`C=CCN1CCC2(C)c3cc(O)ccc3CC1C2C` (stereo unspecified): the result was inactive.

The values are drawn from PubChem BioAssay AID1347150 (National Center for Advancing Translational Sciences (NCATS), 2019).
